BRCA1 expr up: BRCA1 expression activation; MCF7-BRCA1-FFLuc reporter, luminescence, 48 h; response scale: scaled: vehicle 0%, 10 µM genistein 100%; Potency, µM (highest dose often 46.1 µM), without a hit: at the highest dose activation, usual class: activators; 380,000 compounds, 1.1% hits; note: potency is the fitted concentration of half-maximal effect; nearly all actives have a fitted effect of over 80% in size
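Reporter cells (MCF7, BRCA1 promoter-firefly luciferase) received library compounds across a concentration series for 48 h. End-point luminescence was measured and concentration-effect curves derived after normalization.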
IL-2 act: IL-2 activation; 360,000 compounds, 0.065% hits; IL-2 activation reporter assay, cell-based qHTS; stimulated with anti-CD3/CD4/CD28 beads; in transgenic mouse T cells; AID 652025; activation, % (series mostly up to about 46 µM); in the data active = activation above about 50%; inconclusive = mostly about 30% to 49%; note: 0% is about no effect
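Using fluorescent plate cytometry, EGFP and DsRed are detected in transgenic mouse T cells stimulated 18 h at 37 degrees C with antibody-coated beads after 60 min compound pretreatment.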
ELG1 repair inh: inhibitors of ELG1-dependent DNA repair in HEK293T cells; HEK293T ELG1-luciferase reporter, luminescence, 16 h; DNA damage induced by 5-fluorouridine; Potency, µM (doses to about 46.1 µM), inactives show at the highest dose activity change, negative = inhibition, most hits filed as inhibitors; 330,000 compounds, 2.3% hits; note: potency is the fitted concentration of half-maximal effect; % is set by controls: 0 for no effect and ±100 for the full control effect; nearly all actives have a fitted effect of over 55% in size
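Step one: seed 2,000 cells per well. Step two: pin-transfer compound or DMSO alongside 5-fluorouridine. Step three: incubate 16 hr, 37 °C, 5% CO2. Step four: add ONE-Glo, wait 30 min, read luminescence.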
Nrf2 activator: activators of Nrf2 (ARE) signaling; AREc32 ARE-luciferase reporter (MCF7-derived line), luminescence, 24 h; Potency, µM (top dose mostly 46.1 µM), without a hit: top-dose activation, actives largely listed as activators; 410,000 compounds, 0.31% hits; AID 624171; note: potency is the fitted concentration of half-maximal effect; % of control where 0% means no effect; nearly all actives have a fitted effect of over 65% in size
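For detection, Steady-Glo was added and plates sat 30 min at RT; before that, AREc32_Fluc cells grown overnight in OPTI-MEM/5% FBS had been treated with 23 nL compound for 24 hr at 37 deg C.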
ELG1 FLuc counter: luciferase inhibition in cell-free luciferin readout for ELG1 hits | shares compounds with ELG1 repair inh | cell-free firefly luciferase luminescence counter-screen, ViewLux | Potency, µM (doses to about 46.1 µM), for the others: top-dose activity change, negative = inhibition, most hits filed as inhibitors | 350 compounds, 3% hits | AID 624247; note: potency is the fitted concentration of half-maximal effect; % is set by controls: 0 for no effect and ±100 for the full control effect
ELG1-Luc inh: human ELG1 repair inhibition, luciferase-tagged ELG1 confirmation; Potency, µM (titrated, usually from 46.1 µM), without a hit: at the top dose activity change, negative = inhibition, most hits filed as inhibitors; AID 624248; shares compounds with ELG1 repair inh; HEK293T ELG1-luciferase levels, luminescence; cells co-treated with 5-fluorouridine; 670 compounds, 68% hits; note: potency is the fitted concentration of half-maximal effect; % is set by controls: 0 for no effect and ±100 for the full control effect; nearly all actives have a fitted effect of over 55% in size
Target sequence (Q96QE3 whole entry, looked up): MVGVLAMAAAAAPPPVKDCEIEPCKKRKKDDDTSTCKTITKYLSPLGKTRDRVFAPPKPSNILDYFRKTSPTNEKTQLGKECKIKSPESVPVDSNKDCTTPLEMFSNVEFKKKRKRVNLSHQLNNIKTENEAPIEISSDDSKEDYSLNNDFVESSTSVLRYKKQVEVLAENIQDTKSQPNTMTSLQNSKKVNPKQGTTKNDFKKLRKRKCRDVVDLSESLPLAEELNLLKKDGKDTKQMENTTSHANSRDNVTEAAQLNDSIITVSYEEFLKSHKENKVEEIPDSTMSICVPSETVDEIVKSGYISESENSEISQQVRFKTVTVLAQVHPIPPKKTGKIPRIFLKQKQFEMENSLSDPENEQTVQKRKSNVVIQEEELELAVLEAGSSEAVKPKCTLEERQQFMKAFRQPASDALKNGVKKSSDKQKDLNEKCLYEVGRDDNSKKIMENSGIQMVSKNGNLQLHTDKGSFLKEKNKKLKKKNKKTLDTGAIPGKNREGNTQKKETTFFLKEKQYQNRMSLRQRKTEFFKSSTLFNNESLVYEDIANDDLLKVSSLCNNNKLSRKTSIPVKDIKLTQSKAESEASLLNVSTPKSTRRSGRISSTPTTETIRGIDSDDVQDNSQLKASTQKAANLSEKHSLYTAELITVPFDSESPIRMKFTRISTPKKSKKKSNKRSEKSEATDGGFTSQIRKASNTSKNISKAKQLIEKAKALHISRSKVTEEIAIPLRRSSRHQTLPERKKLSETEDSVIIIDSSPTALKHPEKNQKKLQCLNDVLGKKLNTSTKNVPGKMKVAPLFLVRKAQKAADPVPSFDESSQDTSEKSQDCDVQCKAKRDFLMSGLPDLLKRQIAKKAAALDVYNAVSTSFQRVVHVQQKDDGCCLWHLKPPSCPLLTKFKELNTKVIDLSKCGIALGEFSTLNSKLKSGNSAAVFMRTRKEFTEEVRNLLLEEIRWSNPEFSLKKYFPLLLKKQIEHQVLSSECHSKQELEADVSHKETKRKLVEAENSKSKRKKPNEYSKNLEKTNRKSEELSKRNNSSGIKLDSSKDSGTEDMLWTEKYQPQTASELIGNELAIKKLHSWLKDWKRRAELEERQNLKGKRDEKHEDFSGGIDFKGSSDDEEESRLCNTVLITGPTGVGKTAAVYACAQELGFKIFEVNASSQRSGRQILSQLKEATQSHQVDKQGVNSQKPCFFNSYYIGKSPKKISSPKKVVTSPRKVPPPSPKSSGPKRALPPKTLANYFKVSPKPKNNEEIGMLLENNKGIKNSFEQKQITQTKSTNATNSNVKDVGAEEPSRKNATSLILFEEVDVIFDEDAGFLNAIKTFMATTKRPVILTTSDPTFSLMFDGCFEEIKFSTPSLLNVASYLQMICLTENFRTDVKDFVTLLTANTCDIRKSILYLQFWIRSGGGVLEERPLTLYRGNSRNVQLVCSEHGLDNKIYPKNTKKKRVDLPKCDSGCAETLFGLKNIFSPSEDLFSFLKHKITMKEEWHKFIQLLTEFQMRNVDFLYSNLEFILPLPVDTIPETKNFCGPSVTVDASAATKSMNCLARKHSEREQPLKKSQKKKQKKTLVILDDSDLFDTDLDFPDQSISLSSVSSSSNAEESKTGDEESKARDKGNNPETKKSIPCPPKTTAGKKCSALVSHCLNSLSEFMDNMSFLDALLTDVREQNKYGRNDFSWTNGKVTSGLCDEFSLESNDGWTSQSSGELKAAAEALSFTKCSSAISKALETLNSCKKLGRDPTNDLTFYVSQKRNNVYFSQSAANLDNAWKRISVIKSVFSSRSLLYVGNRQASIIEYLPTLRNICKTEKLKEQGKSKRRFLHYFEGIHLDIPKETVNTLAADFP
ELG1-Luc MMS: confirmation of human ELG1 repair inhibitors, MMS stimulated; 670 compounds, 53% hits; shares compounds with ELG1 repair inh; AID 624249; HEK293T luciferase-tagged ELG1 level, MMS stimulated; Potency, µM (series often up to 46.1 µM), inactives show at the highest dose activity change, negative = inhibition, most hits filed as inhibitors; note: potency is the fitted concentration of half-maximal effect; % is set by controls: 0 for no effect and ±100 for the full control effect; nearly all actives have a fitted effect of over 60% in size
ELG1 5-FU: confirmation of ELG1 repair inhibitors: viability with 5FU. shares compounds with ELG1 repair inh. cell viability with 5-FU, ELG1-dependent repair. Potency, µM (top dose mostly 46.1 µM), for inactives: at the top dose activity change, negative = viability loss, hits mostly cytotoxic. 670 tested, under 10 active. AID 624250;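 note: ELG1-luc HEK293T cells cotreated with 5-fluorouridine at 10 µM final; potency is the fitted concentration of half-maximal effect; viability measured 16 h after compound addition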
ELG1 MMS cell: confirmation of ELG1 repair inhibitors: viability with MMS; Potency, µM (top dose mostly 46.1 µM), inactives show at the highest dose activity change, negative = viability loss, usual class: cytotoxic; shares compounds with ELG1 repair inh; Cell viability with MMS, ELG1-dependent DNA repair; 670 compounds, 33% hits;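 note: ELG1-luc HEK293T cells co-treated with 10 µM MMS; potency is the fitted concentration of half-maximal effect; viability read 16 h after compound addition; % is set by controls: 0 for no effect and ±100 for the full control effect; nearly all actives have a fitted effect of over 60% in size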
Cell viab unstim: affects unstimulated cell viability, ELG1 hit counter-screen. Potency, µM (titrated, usually from 45.9 µM), inactives show at the top dose activity change, negative = loss of viability, usual class: cytotoxic. 900 compounds, 8% hits. cell viability counter-screen, unstimulated, luminescence. shares compounds with ELG1 repair inh. AID 624252;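 note: potency is the fitted concentration of half-maximal effect; compound exposure lasted 16 hours before reading; % is set by controls: 0 for no effect and ±100 for the full control effect; nearly all actives have a fitted effect of over 55% in size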
FLuc biochem: inhibits purified firefly luciferase, counter-screen for ELG1 hits | Potency, µM (highest dose often 57.5 µM), for inactives: at the highest dose activity, negative = inhibition, most hits filed as inhibitors | 350 compounds, 10% hits | AID 624253 | shares compounds with ELG1 repair inh | purified firefly luciferase, luminescence counter-screen; note: potency is the fitted concentration of half-maximal effect; % is set by controls: 0 for no effect and ±100 for the full control effect
* = called active by the depositor; ? = inconclusive; . = no result given; [ ] = dose if it differs, or a comment. This is a sample that favours compounds with a hit; in the whole collection about 3.1% have one here. Unless noted, calls come from the whole dose curve; as a rule, active = well fitted curve in the direction sought with a large enough effect; inconclusive = small, poorly fitted or top-dose-only effect, or another doubt; inactive = no such curve, though single readings can be large; an effect the other way counts as inactive or inconclusive.

SMILES	BRCA1 expr up	IL-2 act	ELG1 repair inh	Nrf2 activator	ELG1-Luc inh	ELG1-Luc MMS	ELG1 5-FU	ELG1 MMS cell	Cell viab unstim	others
CCOc1cc(S(=O)(=O)NCc2ccncc2)ccc1Cl	-28.6%	-3.9	?	-0.2%[9.22 µM]	?	0.561µM*	-8.3%	0.706µM*	-4.4%	ELG1 FLuc counter=-1.2%;FLuc biochem=0.2%
COc1ccc2cc3c(N)nn(C(=O)c4ccccc4Cl)c3nc2c1	-41.1%	2.4	0.651µM*	-1.5%	0.792µM*	3.97µM*	7.4%	-1.1%	?	ELG1 FLuc counter=?;FLuc biochem=-8.5%
Cc1nc(N2CCCC2)c2c(C(=O)N3CCN(c4cc(Cl)ccc4C)CC3)c(C)oc2n1	.	.	.	0.4%	.	.	.	.	.
COc1ccc(OC)c(CNC(=O)C2CCN(c3nc4ccccc4nc3C(F)(F)F)CC2)c1	10.2%	.	.	0.3%	.	.	.	.	.
COc1ccc(C(=O)C2CCN(C(=S)NCCc3ccccc3)CC2)cc1	16.8%	-2.4	5.0%	0.4%	.	.	.	.	.
Nc1nc(-c2ccc3c(c2)OCCO3)cs1	81.3%	-0.4	?	9.3%	.	.	.	.	.
COc1ccc(-c2cc(C(=O)N3CCCCCC3)c3ccccc3n2)cc1OC	-35.3%	-0.8	.	2.9%	.	.	.	.	.
O=C(c1cc2ccccc2[nH]1)c1cc2cc(O)ccc2[nH]1	36.1%	.	.	.	.	.	.	.	-0.7%
CCN1C(=O)c2ccccc2S(=O)c2ccc(C(=O)N3CCN(c4cccc(Cl)c4)CC3)cc21 (centres undefined)	0.0%	.	.	-1.3%	.	.	.	.	.
COC(=O)c1cc2occc2n1CC(=O)Nc1ccc(C(C)C)cc1	.	.	.	0.4%	.	.	.	.	.
CC(C)(C)OC(=O)NCc1ccc(NC(=O)c2nc[nH]c2C(=O)NCCCCNC(=O)c2[nH]cnc2C(=O)Nc2ccc(CNC(=O)OC(C)(C)C)cc2)cc1	1.3%	-0.7	0.92µM*	0.1%	1.12µM*	1.26µM*	-7.5%	?	?	ELG1 FLuc counter=?;FLuc biochem=1.1%
Cc1cc(C)c(C(O)c2ncc(-c3ccccc3Cl)[nH]2)c(C)c1 (centres undefined)	-9.0%	0.1	.	-0.5%	.	.	.	.	.
CNC(=O)C[C@H]1C(=O)N(c2ccccc2)C[C@@H]1C	8.3%	-1.9	.	-0.4%	.	.	.	.	.
COc1ccc(CNc2ncnc3sccc23)cc1	-33.2%	-3.8	1.83µM*	2.2%	?	2.81µM*	-0.3%	2.81µM*	?
CCC(CO)Oc1cc(NCc2ccccc2O)c2ncn(C(C)C)c2c1 (centres undefined)	-50.3%	0.9	2.31µM*	8.3%	8.88µM*	4.45µM*	5.5%	4.45µM*	?
Cc1ccc(Cl)cc1NC(=O)C1CCN(C(=O)c2cnn(-c3ccccc3)c2-n2cccc2)CC1	-24.1%	.	.	9.5%	.	.	.	.	.
O=C(NCc1ccco1)c1cc2cc(Br)ccc2o1	?	-4.1	?	11.9%	.	.	.	.	.
CC(C)(C)OC(=O)NCc1ccc(NC(=O)c2nc[nH]c2C(=O)NCCCCCCNC(=O)c2[nH]cnc2C(=O)Nc2ccc(CNC(=O)OC(C)(C)C)cc2)cc1	2.9%	-0.5	2.31µM*	-1.7%	1.12µM*	25µM*	?	?	?
COc1ccc(Nc2nc(-c3ccncc3)nc3ccccc23)cc1	-27.2%	-0.3	2.91µM*	8.4%	5µM*	?	?	-12.3%	?	ELG1 FLuc counter=3.6%;FLuc biochem=-7.4%
COc1ccc2nc(NC(=O)C3CCN(S(=O)(=O)c4cccnc4)CC3)sc2c1	-21.7%	-0.9	?	0.6%	.	.	.	.	.
Cc1cc2nc(-c3ccc(OCc4ccc(F)cc4)cc3)cc(C(F)(F)F)n2n1	9.7%	.	.	-0.5%	.	.	.	.	.
O=C(Nc1ccccc1)c1nc[nH]c1C(=O)NCCNC(=O)c1[nH]cnc1C(=O)Nc1ccccc1	-36.4%	0.2	2.31µM*	1.0%	4.99µM*	4.45µM*	-1.3%	?	15.8µM*
Cc1ccc(NC(=O)N2CCN(C(=O)c3nsc4ccccc34)CC2)cc1C	.	.	.	5.0%	.	.	.	.	.
COc1cc(NC(=O)Cn2c(-c3ccccc3)cc(C(C)=O)c2C)cc(OC)c1	.	.	.	0.7%	.	.	.	.	.
O=C(Cn1c(=O)n(CCc2ccccc2)c(=O)c2cccnc21)Nc1ccc(F)cc1	-3.6%	.	.	0.8%	.	.	.	.	.
SMILES	BRCA1 expr up	IL-2 act	ELG1 repair inh	Nrf2 activator	ELG1-Luc inh	ELG1-Luc MMS	ELG1 5-FU	ELG1 MMS cell	Cell viab unstim	others
COc1ccc(CCN2C(=O)C3C4C=CC(C3C2=O)C2C(=O)N(CCc3ccc(OC)c(OC)c3)C(=O)C42)cc1OC (centres undefined)	-64.9%	0.4	3.26µM*	-0.1%	?	6.28µM*	-2.8%	4.99µM*	?
Cc1nn(-c2ccc(NC(=O)c3ccncc3)cc2)c(C)c1Cl	0.7%	-3.9	4.61µM*	0.2%	14.1µM*	2.23µM*	-16.0%	1.58µM*	15.8µM*
CCOC(=O)c1c(C)oc2ncnc(N3CCN(c4ccccc4OC)CC3)c12	.	.	.	4.7%	.	.	.	.	.
O=C(COc1ccc(C(=O)NCC2CCCO2)cc1)Nc1cccc(C(F)(F)F)c1 (centres undefined)	-8.4%	-1.3	3.26µM*	-0.4%	?	?	11.0%	?	-4.1%
Cc1cc(C)cc(NC(=O)C2CCCN(c3nnc(C)c4c(C)n(-c5ccccc5)nc34)C2)c1 (centres undefined)	.	.	.	-0.4%	.	.	.	.	.
COc1cccc2c1Oc1ncccc1N(C(=O)CCC(=O)NCCC(C)C)C2	.	.	.	-0.4%	.	.	.	.	.
